Our source for the binding signal values is article PMC7862700, “An all-to-all approach to the identification of sequence-specific readers for epigenetic DNA modifications on cytosine”.

What all share (assay): DAPPL (digital affinity profiling via proximity ligation, sequencing); 10 mM Tris-HCl pH 7.5, 50 mM NaCl, 1 mM DTT, 4% glycerol, room temperature, 30 min; GST-TFs on glutathione beads, 16-mer random dsDNA library, 0.1% formaldehyde crosslink after washing; high values mean tight binding
Holding throughout (details): protein: recombinant; tags: N-terminal GST; dsDNA, one strand shown

For experiment [1], the target named is T1, ERF (Homo sapiens, UniProt P50548 1-548).
T1 sequence: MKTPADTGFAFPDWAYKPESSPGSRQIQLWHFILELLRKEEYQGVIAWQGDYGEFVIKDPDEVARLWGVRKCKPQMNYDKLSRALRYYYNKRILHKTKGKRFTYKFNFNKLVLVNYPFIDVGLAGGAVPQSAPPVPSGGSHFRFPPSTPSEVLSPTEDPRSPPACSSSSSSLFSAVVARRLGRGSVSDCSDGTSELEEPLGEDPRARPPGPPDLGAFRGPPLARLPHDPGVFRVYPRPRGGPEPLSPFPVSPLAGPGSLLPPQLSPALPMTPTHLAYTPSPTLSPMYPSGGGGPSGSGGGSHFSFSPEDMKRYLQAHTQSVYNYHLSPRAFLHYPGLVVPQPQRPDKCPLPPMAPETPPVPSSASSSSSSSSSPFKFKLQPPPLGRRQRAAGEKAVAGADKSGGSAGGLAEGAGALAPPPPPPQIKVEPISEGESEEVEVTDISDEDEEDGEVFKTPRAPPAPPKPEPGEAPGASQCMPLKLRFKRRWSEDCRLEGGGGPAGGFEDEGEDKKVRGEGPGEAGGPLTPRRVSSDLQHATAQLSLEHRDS
In a few lines: (§1)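 Yeast served to express human transcription factors as GST fusions, which were then captured on glutathione beads and labelled with DNA barcodes. Pooled with a tag-only sample, they were incubated with 200 nmole of a 16-mer random double-stranded DNA library for 30 min at room temperature in Tris/NaCl/DTT/glycerol buffer, washed, crosslinked with 0.1% formaldehyde, ligated by proximity, amplified by PCR and sequenced. Dividing each hexamer's read frequency for a factor by its frequency for the tag-only sample gives the binding signal.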

In experiment [2] the target is T2, ETV3L (Homo sapiens, UniProt Q6ZN32 1-361).
T2 sequence: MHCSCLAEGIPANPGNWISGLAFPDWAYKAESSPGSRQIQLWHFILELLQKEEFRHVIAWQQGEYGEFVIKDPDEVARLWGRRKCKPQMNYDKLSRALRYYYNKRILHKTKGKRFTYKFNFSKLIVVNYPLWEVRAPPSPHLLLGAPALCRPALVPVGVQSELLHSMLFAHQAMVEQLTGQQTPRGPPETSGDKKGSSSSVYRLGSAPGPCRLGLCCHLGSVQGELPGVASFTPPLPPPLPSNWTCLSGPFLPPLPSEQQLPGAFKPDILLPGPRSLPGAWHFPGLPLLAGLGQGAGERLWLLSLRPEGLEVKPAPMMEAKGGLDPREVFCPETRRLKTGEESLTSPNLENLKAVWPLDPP
The method in brief:
as §1

The target in experiment [3] is T3, ETS2 (Homo sapiens, UniProt P15036 1-469).
T3 sequence: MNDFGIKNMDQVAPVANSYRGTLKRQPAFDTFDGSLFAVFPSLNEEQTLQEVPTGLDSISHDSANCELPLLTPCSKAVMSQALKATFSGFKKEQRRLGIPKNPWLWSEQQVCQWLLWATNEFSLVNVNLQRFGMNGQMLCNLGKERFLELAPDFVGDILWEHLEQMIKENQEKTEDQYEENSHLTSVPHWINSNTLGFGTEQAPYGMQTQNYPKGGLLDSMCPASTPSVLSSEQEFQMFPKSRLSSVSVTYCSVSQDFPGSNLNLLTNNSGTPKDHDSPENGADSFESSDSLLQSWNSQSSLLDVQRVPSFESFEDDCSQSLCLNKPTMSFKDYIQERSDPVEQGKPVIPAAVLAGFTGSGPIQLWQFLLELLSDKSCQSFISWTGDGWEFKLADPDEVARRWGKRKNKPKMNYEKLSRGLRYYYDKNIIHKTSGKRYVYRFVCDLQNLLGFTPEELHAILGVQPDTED
In a few lines: as §1

Experiment [4] has as its target T4, SPDEF (Homo sapiens, UniProt O95238 1-335).
T4 sequence: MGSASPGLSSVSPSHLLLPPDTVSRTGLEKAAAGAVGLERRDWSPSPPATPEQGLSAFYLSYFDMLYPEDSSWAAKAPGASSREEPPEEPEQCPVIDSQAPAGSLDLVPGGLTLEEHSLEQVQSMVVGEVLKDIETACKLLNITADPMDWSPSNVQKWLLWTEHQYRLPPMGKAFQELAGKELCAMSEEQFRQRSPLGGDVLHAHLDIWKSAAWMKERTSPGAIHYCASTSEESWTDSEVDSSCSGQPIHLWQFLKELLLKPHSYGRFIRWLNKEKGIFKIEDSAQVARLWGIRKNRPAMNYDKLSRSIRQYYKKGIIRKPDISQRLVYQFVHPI
In a few lines:
as §1

Experiment [5] addresses T5, ETV7 (Homo sapiens, UniProt Q9Y603 1-341).
T5 sequence: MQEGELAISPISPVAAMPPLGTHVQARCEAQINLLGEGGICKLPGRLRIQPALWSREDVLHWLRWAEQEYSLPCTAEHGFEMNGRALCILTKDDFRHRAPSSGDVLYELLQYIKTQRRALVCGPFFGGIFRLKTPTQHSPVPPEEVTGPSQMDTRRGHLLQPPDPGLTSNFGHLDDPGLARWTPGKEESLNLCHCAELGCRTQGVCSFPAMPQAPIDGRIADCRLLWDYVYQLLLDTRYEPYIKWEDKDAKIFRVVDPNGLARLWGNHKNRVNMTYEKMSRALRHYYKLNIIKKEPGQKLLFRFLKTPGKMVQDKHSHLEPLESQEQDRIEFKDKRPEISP
In a few lines:
as §1

Experiment [6] deals with T6, ELF5 (Homo sapiens, UniProt Q9UKW6-2 1-255).
T6 sequence: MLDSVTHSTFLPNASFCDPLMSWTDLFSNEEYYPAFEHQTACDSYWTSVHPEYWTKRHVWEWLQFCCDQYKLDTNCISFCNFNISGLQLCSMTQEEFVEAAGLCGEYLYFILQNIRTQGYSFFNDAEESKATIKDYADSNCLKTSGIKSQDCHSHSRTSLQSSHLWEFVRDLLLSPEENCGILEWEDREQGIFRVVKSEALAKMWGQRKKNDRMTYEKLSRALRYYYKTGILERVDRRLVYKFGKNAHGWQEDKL
The method in brief: as §1

The target of experiment [7] is T7, ETV3 (Homo sapiens, UniProt P41162-2 1-143).
T7 sequence: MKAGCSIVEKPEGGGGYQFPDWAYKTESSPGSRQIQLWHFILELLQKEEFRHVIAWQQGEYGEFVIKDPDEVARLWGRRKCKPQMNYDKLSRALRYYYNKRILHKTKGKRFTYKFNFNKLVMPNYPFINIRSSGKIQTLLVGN
In a few lines:
as §1

Experiment [8] has as its target ETV6 (Homo sapiens, UniProt P41212 1-452). In a few lines:
as §1

Chain of ETV6 (P41212 whole entry): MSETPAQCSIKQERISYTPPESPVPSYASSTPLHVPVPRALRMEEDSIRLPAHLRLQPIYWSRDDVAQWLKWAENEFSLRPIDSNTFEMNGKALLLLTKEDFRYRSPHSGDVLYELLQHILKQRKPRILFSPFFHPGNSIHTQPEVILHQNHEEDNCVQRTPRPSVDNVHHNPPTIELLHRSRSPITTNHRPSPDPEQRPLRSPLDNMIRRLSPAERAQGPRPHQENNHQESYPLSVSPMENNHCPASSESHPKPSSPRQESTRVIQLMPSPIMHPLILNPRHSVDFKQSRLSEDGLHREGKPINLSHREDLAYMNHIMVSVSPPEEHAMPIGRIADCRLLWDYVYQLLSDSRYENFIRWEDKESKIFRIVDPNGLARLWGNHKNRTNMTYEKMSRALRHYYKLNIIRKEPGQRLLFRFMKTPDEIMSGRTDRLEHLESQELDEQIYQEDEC

For ATATGT, the binding signal in experiment [1] was 1.25 fold enrichment (6-mer frequency, TF over GST control); in experiment [2], 1.17 fold enrichment (6-mer frequency, TF over GST control); in experiment [3], 1.19 fold enrichment (6-mer frequency, TF over GST control); in experiment [4], 1.13 fold enrichment (6-mer frequency, TF over GST control); in experiment [5], 1.16 fold enrichment (6-mer frequency, TF over GST control); in experiment [6], 1.13 fold enrichment (6-mer frequency, TF over GST control). Further, the binding signal was 1.1 fold enrichment (6-mer frequency, TF over GST control) in experiment [7] and 1.07 fold enrichment (6-mer frequency, TF over GST control) in experiment [8].
For AAAGAA, the binding signal in experiment [1] was 1.27 fold enrichment (6-mer frequency, TF over GST control); in experiment [2], 1.19 fold enrichment (6-mer frequency, TF over GST control); in experiment [3] it was 1.26 fold enrichment (6-mer frequency, TF over GST control); in experiment [4], 1.18 fold enrichment (6-mer frequency, TF over GST control); in experiment [5], 1.36 fold enrichment (6-mer frequency, TF over GST control); in experiment [6], 1.23 fold enrichment (6-mer frequency, TF over GST control). The binding signal is 1.2 fold enrichment (6-mer frequency, TF over GST control) in experiment [7] and 1.3 fold enrichment (6-mer frequency, TF over GST control) in experiment [8].
As to TTCACA, the binding signal in experiment [1] was 1.26 fold enrichment (6-mer frequency, TF over GST control); in experiment [2] it was 1.21 fold enrichment (6-mer frequency, TF over GST control); in experiment [3] it was 1.23 fold enrichment (6-mer frequency, TF over GST control); in experiment [4], 1.25 fold enrichment (6-mer frequency, TF over GST control); in experiment [5], 1.29 fold enrichment (6-mer frequency, TF over GST control); in experiment [6], 1.12 fold enrichment (6-mer frequency, TF over GST control). Further, the binding signal was 1.13 fold enrichment (6-mer frequency, TF over GST control) in experiment [7] and 1.13 fold enrichment (6-mer frequency, TF over GST control) in experiment [8].
Regarding GACATC, the binding signal is 1.22 fold enrichment (6-mer frequency, TF over GST control) in experiment [1]; 1.27 fold enrichment (6-mer frequency, TF over GST control) in experiment [2]; 1.31 fold enrichment (6-mer frequency, TF over GST control) in experiment [3]; 1.57 fold enrichment (6-mer frequency, TF over GST control) in experiment [4]; 1.31 fold enrichment (6-mer frequency, TF over GST control) in experiment [5]; 1.35 fold enrichment (6-mer frequency, TF over GST control) in experiment [6]. For the same sequence, the binding signal is 1.33 fold enrichment (6-mer frequency, TF over GST control) in experiment [7] and 1.33 fold enrichment (6-mer frequency, TF over GST control) in experiment [8].
Consider ATCTAC, for which the binding signal in experiment [1] was 1.44 fold enrichment (6-mer frequency, TF over GST control); in experiment [2], 1.36 fold enrichment (6-mer frequency, TF over GST control); in experiment [3], 1.32 fold enrichment (6-mer frequency, TF over GST control); in experiment [4], 1.24 fold enrichment (6-mer frequency, TF over GST control); in experiment [5] it was 1.21 fold enrichment (6-mer frequency, TF over GST control); in experiment [6], 1.3 fold enrichment (6-mer frequency, TF over GST control). Moreover, the binding signal in experiment [7] was 1.2 fold enrichment (6-mer frequency, TF over GST control); in experiment [8], 1.29 fold enrichment (6-mer frequency, TF over GST control).
Regarding GAACAC, the binding signal was 1.11 fold enrichment (6-mer frequency, TF over GST control) in experiment [1]; 1.18 fold enrichment (6-mer frequency, TF over GST control) in experiment [2]; 1.12 fold enrichment (6-mer frequency, TF over GST control) in experiment [3]; 1.26 fold enrichment (6-mer frequency, TF over GST control) in experiment [4]; 1.15 fold enrichment (6-mer frequency, TF over GST control) in experiment [5]; 1.17 fold enrichment (6-mer frequency, TF over GST control) in experiment [6]. Besides, the binding signal in experiment [7] is 1.14 fold enrichment (6-mer frequency, TF over GST control); in experiment [8], 1.13 fold enrichment (6-mer frequency, TF over GST control).
Take CCTACC: the binding signal in experiment [1] is 1.37 fold enrichment (6-mer frequency, TF over GST control); in experiment [2] it was 1.37 fold enrichment (6-mer frequency, TF over GST control); in experiment [3], 1.36 fold enrichment (6-mer frequency, TF over GST control); in experiment [4], 1.35 fold enrichment (6-mer frequency, TF over GST control); in experiment [5], 1.21 fold enrichment (6-mer frequency, TF over GST control); in experiment [6], 1.44 fold enrichment (6-mer frequency, TF over GST control). Also, the binding signal in experiment [7] is 1.35 fold enrichment (6-mer frequency, TF over GST control); in experiment [8], 1.32 fold enrichment (6-mer frequency, TF over GST control).
GCGGAA: the binding signal in experiment [1] is 1.19 fold enrichment (6-mer frequency, TF over GST control); in experiment [2], 1.29 fold enrichment (6-mer frequency, TF over GST control); in experiment [3] it was 1.42 fold enrichment (6-mer frequency, TF over GST control); in experiment [4], 1.22 fold enrichment (6-mer frequency, TF over GST control); in experiment [5], 1.26 fold enrichment (6-mer frequency, TF over GST control); in experiment [6] it was 1.67 fold enrichment (6-mer frequency, TF over GST control). In addition, the binding signal in experiment [7] was 1.55 fold enrichment (6-mer frequency, TF over GST control); in experiment [8], 1.58 fold enrichment (6-mer frequency, TF over GST control).
